Assay results from PubChem BioAssay AID1159580 (chemical genetic matrix, 2015).
Where “and” joins values, the source holds several entries; their conditions need not be identical. Identical values can stand only once. Screen size: about 5,500 compounds; about 2,000 (36%) were called active. Roughly 18% stayed inconclusive and do not appear here. Some of the results follow. Values without a mark were called inactive. Rule as the data show it: active = normalized growth mostly below about 0.91 (no sharp cut-off); inconclusive = no clear call, values can overlap the other calls; inactive = mostly above about 0.92.

Experiment: chemical genetic growth profiling, strain panel (AID 1159580);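 also: tested at 20 µM; growth read once vehicle control cultures reached saturation at 30 °C; 1 = growth at the plate median or of vehicle wells; lower values mean less growth of the strain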
Conditions: S. cerevisiae deletion strains, growth OD

SMILES: COc1ccc(-c2c(O)c3c(OC)c4c(cc3oc2=O)OC(C)(C)C=C4)cc1
- normalized growth (locus YAL013W, strain DEP1, stronger effect = lower value): 0.959
- normalized growth (locus YAL021C, strain ccr4, stronger effect = lower value): 0.938
- normalized growth (locus YAL026C, strain drs2, stronger effect = lower value): 0.952
- normalized growth (locus YAL030W, strain snc1, stronger effect = lower value): 0.951
- normalized growth (locus YBL061C, strain skt5, stronger effect = lower value): 0.942
- normalized growth (locus YBR009C, strain hhf1, stronger effect = lower value): 0.953
- normalized growth (locus YBR021W, strain FUR4, stronger effect = lower value): 0.946
- normalized growth (locus YBR023C, strain chs3, stronger effect = lower value): 0.947
- normalized growth (locus YBR171W, strain sec66, stronger effect = lower value): 0.919
- normalized growth (locus YBR229C, strain ROT2, stronger effect = lower value): 0.951
- normalized growth (locus YBR231C, strain swc5, stronger effect = lower value): 0.954
- normalized growth (locus YBR279W, strain paf1, stronger effect = lower value): 0.972
- normalized growth (locus YCL011C, strain gbp2, stronger effect = lower value): 0.957
- normalized growth (locus YCL016C, strain dcc1, stronger effect = lower value): 0.955
- normalized growth (locus YCL029C, strain bik1, stronger effect = lower value): 0.937
- normalized growth (locus YCL061C, strain MRC1, stronger effect = lower value): 0.945
- normalized growth (locus YCL069W, strain vba3, stronger effect = lower value): 0.955
- normalized growth (locus YCR088W, strain abp1, stronger effect = lower value): 0.947
- normalized growth (locus YDL005C, strain med2, stronger effect = lower value): 0.966
- normalized growth (locus YDL035C, strain GPR1, stronger effect = lower value): 1
- normalized growth (locus YDL040C, strain nat1, stronger effect = lower value): 0.95
- normalized growth (locus YDL074C, strain BRE1, stronger effect = lower value): 0.967
- normalized growth (locus YDL101C, strain DUN1, stronger effect = lower value): 0.962
- normalized growth (locus YDL185W, strain tfp1, stronger effect = lower value): 0.944
- normalized growth (locus YDL192W, strain arf1, stronger effect = lower value): 0.959
- normalized growth (locus YDR001C, strain nth1, stronger effect = lower value): 0.948
- normalized growth (locus YDR069C, strain doa4, stronger effect = lower value): 0.992
- normalized growth (locus YDR101C, strain arx1, stronger effect = lower value): 0.961
- normalized growth (locus YDR137W, strain rgp1, stronger effect = lower value): 0.845 (active)
- normalized growth (locus YDR150W, strain NUM1, stronger effect = lower value): 0.936
- normalized growth (locus YDR159W, strain sac3, stronger effect = lower value): 1.01
- normalized growth (locus YDR162C, strain NBP2, stronger effect = lower value): 0.962
- normalized growth (locus YDR195W, strain ref2): 0.981
- normalized growth (locus YDR297W, strain sur2, stronger effect = lower value): 1.02
- normalized growth (locus YDR318W, strain mcm21, stronger effect = lower value): 0.936
- normalized growth (locus YDR334W, strain swr1, stronger effect = lower value): 0.955
- normalized growth (locus YDR335W, strain msn5, stronger effect = lower value): 0.971
- normalized growth (locus YDR388W, stronger effect = lower value): 0.924 (active)
- normalized growth (locus YDR392W, strain spt3, stronger effect = lower value): 0.725 (active)
- normalized growth (locus YDR502C, strain sam2, stronger effect = lower value): 0.891 (active)
- normalized growth (locus YEL003W, strain gim4, stronger effect = lower value): 0.958
- normalized growth (locus YEL037C, strain rad23, stronger effect = lower value): 0.962
- normalized growth (locus YEL061C, strain CIN8 (second series), stronger effect = lower value): 0.957
- normalized growth (locus YER015W, strain faa2, stronger effect = lower value): 0.975
- normalized growth (locus YER016W, strain bim1, stronger effect = lower value): 0.951
- normalized growth (locus YER110C, stronger effect = lower value): 0.949
- normalized growth (locus YER111C, strain swi4, stronger effect = lower value): 0.969
- normalized growth (locus YER155C, strain BEM2 (second series), stronger effect = lower value): 0.963
- normalized growth (locus YER155C, strain BEM2, stronger effect = lower value): 0.956
- normalized growth (locus YER167W, strain BCK2, stronger effect = lower value): 0.954
- normalized growth (locus YFR010W, strain ubp6, stronger effect = lower value): 0.967
- normalized growth (locus YGL078C, strain dbp3, stronger effect = lower value): 0.99
- normalized growth (locus YGL086W, strain mad1, stronger effect = lower value): 0.949
- normalized growth (locus YGL167C, strain pmr1, stronger effect = lower value): 0.92
- normalized growth (locus YGL173C, strain kem1, stronger effect = lower value): 0.958
- normalized growth (locus YGL227W, strain vid30, stronger effect = lower value): 0.953
- normalized growth (locus YGL240W, strain doc1, stronger effect = lower value): 0.989
- normalized growth (locus YGL248W, strain PDE1, stronger effect = lower value): 0.979
- normalized growth (locus YGL253W, strain hxk2, stronger effect = lower value): 0.949
- normalized growth (locus YGR078C, strain PAC10, stronger effect = lower value): 0.984
- normalized growth (locus YGR135W, strain pre9, stronger effect = lower value): 0.931
- normalized growth (locus YGR252W, strain gcn5, stronger effect = lower value): 0.96
- normalized growth (locus YHR013C, strain ard1, stronger effect = lower value): 0.959
- normalized growth (locus YHR027C, strain rpn1, stronger effect = lower value): 0.973
- normalized growth (locus YHR030C, strain SLT2, stronger effect = lower value): 0.956 and 1
- normalized growth (locus YHR079C, strain IRE1 (second series), stronger effect = lower value): 0.953
- normalized growth (locus YHR079C, strain IRE1, stronger effect = lower value): 0.992
- normalized growth (locus YHR094C, strain hxt1, stronger effect = lower value): 0.939
- normalized growth (locus YHR129C, strain ARP1, stronger effect = lower value): 0.972
- normalized growth (locus YHR142W, strain chs7, stronger effect = lower value): 0.925
- normalized growth (locus YHR200W, strain rpn10, stronger effect = lower value): 0.946
- normalized growth (locus YIL066C, strain RNR3, stronger effect = lower value): 0.957
- normalized growth (locus YIL073C, strain SPO22, stronger effect = lower value): 0.919
- normalized growth (locus YIL125W, strain kgd1, stronger effect = lower value): 0.978
- normalized growth (locus YIR030C, strain dcg1, stronger effect = lower value): 0.958
- normalized growth (locus YJL092W, strain hpr5, stronger effect = lower value): 0.946
- normalized growth (locus YJL095W, strain BCK1 (second series), stronger effect = lower value): 0.954
- normalized growth (locus YJL095W, strain BCK1, stronger effect = lower value): 0.944 and 0.971
- normalized growth (locus YJL115W, strain asf1, stronger effect = lower value): 0.962
- normalized growth (locus YJL129C, strain trk1, stronger effect = lower value): 0.789 (active)
- normalized growth (locus YJL134W, strain LCB3, stronger effect = lower value): 0.942
- normalized growth (locus YJL154C, strain vps35, stronger effect = lower value): 0.958
- normalized growth (locus YJL164C, strain tpk1, stronger effect = lower value): 0.967
- normalized growth (locus YJL166W, strain qcr8, stronger effect = lower value): 0.966
- normalized growth (locus YJL168C, strain set2, stronger effect = lower value): 0.93 (active)
- normalized growth (locus YJL187C, strain SWE1 (second series), stronger effect = lower value): 0.943
